Data taken from PubChem BioAssay.
Several values for one entry are separate records, joined by “and”; a condition that tells them apart may be missing. Identical values can stand only once. For part of these data: Measured potencies and affinities stand elsewhere. Some compounds were tested as several samples or in several runs, with calls that do not always agree. Activity calls are given as the source filed them. Unless noted, the rule behind the calls is not given here.

Legend:
[1] = antimalarial activity against Dd2 strain (AID 2302;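 active = growth inhibition above 50% at the single 2 µM test dose, taken to imply half-maximal potency below 2 µM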;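 note: 0% = DMSO untreated growth and 100% = chloroquine plus artemisinin killed control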); conditions: P. falciparum Dd2 in RBCs, LDH growth readout, 72 h; at 2 µM; stronger effect = higher value
[2] = human hepatoma cell viability loss – ATP luminescence, cytotoxicity control for P. falciparum antimalarial project, primary screen (AID 2303;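 active = inhibition above 50%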;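 note: 0% = DMSO wells and 100% = digitonin-killed cells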); conditions: HepG2 viability, 24-48 h, at 10 µM, stronger effect = higher value
[3] = target: L-lactate dehydrogenase (Plasmodium falciparum (isolate CDC / Honduras)) (UniProt Q27743); experiment: PfLDH activity inhibition – cell lysate, 3D7 strain, counter-screen for P. falciparum growth inhibition project (AID 2304);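 note: 0% = vehicle and 100% = reference inhibitor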; conditions: P. falciparum 3D7 crude extract, LDH APAD/NBT absorbance; at 2 µM; stronger effect = higher value
L-lactate dehydrogenase (Plasmodium falciparum (isolate CDC / Honduras)), sequence (Q27743 whole entry, looked up): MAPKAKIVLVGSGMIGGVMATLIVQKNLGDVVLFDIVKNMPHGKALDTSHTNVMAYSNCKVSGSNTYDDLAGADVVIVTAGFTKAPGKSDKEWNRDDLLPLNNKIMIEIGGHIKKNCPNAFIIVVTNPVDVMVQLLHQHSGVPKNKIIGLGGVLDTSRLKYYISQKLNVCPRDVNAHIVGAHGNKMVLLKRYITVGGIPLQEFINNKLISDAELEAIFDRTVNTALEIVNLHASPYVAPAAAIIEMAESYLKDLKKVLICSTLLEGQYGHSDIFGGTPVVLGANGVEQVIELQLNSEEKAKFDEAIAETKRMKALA

[4] = inhibition of 3D7 malaria parasite growth – strain 3D7 (AID 2306);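 note: 0% = DMSO wells and 100% = chloroquine plus artemisinin control wells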; conditions: P. falciparum 3D7 erythrocytic growth, LDH absorbance, 72 h; at 2 µM; stronger effect = higher value
[5] = target: Calcium-dependent protein kinase 1 (Plasmodium falciparum (isolate 3D7)) (UniProt P62344); experiment: PfCDPK1 kinase inhibitors, biochemical, TCAMS library (AID 1159585; cut-off not given, nearly all actives have IC50 up to about 0.98 µM;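 note: inhibitors leave more ATP so luminescence rises with inhibition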); conditions: recombinant PfCDPK1, Kinase-Glo ATP depletion luminescence
Calcium-dependent protein kinase 1 (Plasmodium falciparum (isolate 3D7)), sequence (P62344 whole entry, looked up): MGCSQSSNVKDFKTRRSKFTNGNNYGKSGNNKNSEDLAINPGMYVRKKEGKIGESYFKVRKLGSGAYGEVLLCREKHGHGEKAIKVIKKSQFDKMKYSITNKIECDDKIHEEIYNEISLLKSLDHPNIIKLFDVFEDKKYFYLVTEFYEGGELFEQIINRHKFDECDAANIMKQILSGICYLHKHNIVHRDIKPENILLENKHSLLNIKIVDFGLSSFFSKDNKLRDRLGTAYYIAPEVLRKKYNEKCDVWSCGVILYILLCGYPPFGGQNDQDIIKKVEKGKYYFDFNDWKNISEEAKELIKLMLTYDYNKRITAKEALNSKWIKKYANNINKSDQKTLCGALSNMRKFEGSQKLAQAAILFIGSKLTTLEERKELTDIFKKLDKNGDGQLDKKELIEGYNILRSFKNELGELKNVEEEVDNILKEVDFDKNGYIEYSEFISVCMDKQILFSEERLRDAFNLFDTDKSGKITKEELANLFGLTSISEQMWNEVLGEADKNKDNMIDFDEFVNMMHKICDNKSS

[6] = target: Plasmodium falciparum protein kinase 6 (PK6, PF3D7_1337100) (UniProt Q8IDW1); experiment: PfPK6 kinase inhibitors, biochemical, TCAMS library (AID 1159586); conditions: recombinant PfPK6, Kinase-Glo ATP depletion luminescence
Plasmodium falciparum protein kinase 6 (PK6, PF3D7_1337100), sequence (Q8IDW1 1-305): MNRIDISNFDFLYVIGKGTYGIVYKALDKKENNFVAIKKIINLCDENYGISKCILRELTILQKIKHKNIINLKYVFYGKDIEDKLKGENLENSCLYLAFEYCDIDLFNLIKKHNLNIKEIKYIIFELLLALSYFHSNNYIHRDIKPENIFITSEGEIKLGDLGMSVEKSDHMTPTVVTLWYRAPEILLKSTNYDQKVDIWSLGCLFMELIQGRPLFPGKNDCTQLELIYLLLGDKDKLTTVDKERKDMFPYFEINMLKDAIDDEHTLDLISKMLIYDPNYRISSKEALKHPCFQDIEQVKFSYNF

[7] = target: Protein kinase 7 (PK7), Plasmodium falciparum 3D7 (PF3D7_0213400) (UniProt Q7YTF7); experiment: inhibition of Plasmodium PK7 catalytic activity – biochemical, TCAMS antimalarial set, Kinase-Glo luminescence (AID 1159587); conditions: recombinant PfPK7, Kinase-Glo ATP depletion luminescence
Protein kinase 7 (PK7), Plasmodium falciparum 3D7 (PF3D7_0213400), sequence (Q7YTF7 1-343): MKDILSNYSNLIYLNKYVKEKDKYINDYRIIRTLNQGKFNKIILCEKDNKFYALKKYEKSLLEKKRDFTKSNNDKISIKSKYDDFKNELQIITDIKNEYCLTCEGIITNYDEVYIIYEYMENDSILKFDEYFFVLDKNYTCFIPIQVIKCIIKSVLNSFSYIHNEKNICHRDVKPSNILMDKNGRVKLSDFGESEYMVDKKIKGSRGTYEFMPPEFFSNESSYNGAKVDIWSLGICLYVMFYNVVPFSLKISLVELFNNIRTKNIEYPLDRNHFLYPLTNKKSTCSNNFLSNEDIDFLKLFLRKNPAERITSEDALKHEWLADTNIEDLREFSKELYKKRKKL

[8] = target: Calcium-dependent protein kinase 4 (Plasmodium falciparum (isolate 3D7)) (UniProt Q8IBS5); experiment: PfCDPK4 kinase inhibitors, biochemical, TCAMS library (AID 1159588; cut-off not given, nearly all actives have IC50 up to about 0.91 µM); conditions: recombinant PfCDPK4, Kinase-Glo ATP depletion luminescence
Calcium-dependent protein kinase 4 (Plasmodium falciparum (isolate 3D7)), sequence (Q8IBS5 whole entry, looked up): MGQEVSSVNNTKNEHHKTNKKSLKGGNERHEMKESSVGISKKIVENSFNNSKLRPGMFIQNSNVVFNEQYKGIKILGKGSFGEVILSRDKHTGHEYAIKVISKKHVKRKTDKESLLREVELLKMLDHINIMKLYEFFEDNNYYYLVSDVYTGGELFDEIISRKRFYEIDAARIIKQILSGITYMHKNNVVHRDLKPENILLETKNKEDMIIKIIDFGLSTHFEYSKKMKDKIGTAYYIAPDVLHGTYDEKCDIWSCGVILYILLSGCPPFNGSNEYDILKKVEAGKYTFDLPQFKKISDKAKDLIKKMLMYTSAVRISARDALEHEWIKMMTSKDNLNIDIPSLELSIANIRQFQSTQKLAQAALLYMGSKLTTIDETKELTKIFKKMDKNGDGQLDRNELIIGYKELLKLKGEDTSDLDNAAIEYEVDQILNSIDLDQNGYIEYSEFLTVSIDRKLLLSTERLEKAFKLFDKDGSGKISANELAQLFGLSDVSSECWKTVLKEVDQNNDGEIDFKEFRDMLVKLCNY

Row | Compound | growth inhibition [1] | inhibition [2] | inhibition [3] | growth inhibition [4] | outcome [5] | outcome [6] | outcome [7] | outcome [8]
1 | CC(C)(C)c1cc(/C=C/C(=O)NC2CCC(CN3CCC(c4c[nH]c5ccccc45)CC3)CC2)cc(C(C)(C)C)c1O (stereo not given) | 100% (active) | 98% (active) and 99% (active) | -3% (inactive) and -5% (inactive) | 101% (active) and 102% (active) | inactive | inactive | inactive | inactive
2 | FC(F)(F)c1cccc(N2CCC(CN3CCC(c4c[nH]c5ccccc45)CC3)CC2)n1 | 10% (inactive) | 41% (inactive) | -3% (inactive) | 84% (active) | inactive | inactive | inactive | inactive
3 | CC[C@H]1CN2CC[C@@H]1C[C@H]2[C@H](O)c1cc(N2CCC(N3CCCCC3)CC2)nc2ccc(OC)cc12 | 77% (active) | 0% (inactive) | 3% (inactive) | 99% (active) | inactive | inactive | inactive | inactive
4 | Cc1[nH]c2ccccc2c1C1CCN(CC2CCC(NC(=O)/C=C/c3ccc(Cl)c(Cl)c3)CC2)CC1 (stereo not given) | 93% (active) | 15% (inactive) | 1% (inactive) | 101% (active) | inactive | inactive | inactive | inactive
5 | COc1cc2nc(N(C)C3CCN(Cc4ccccc4)CC3)nc(N)c2cc1OC | 93% (active) | 19% (inactive) | 1% (inactive) | 99% (active) | inactive | inactive | inactive | inactive
6 | CC(Cc1ccc(OCc2ccc(CCN(C)C)cc2)cc1)NCCc1cccc(Cl)c1 (stereo not given) | 78% (active) | 42% (inactive) | 5% (inactive) | 100% (active) | inactive | inactive | inactive | inactive
7 | CC[C@H]1CN2CC[C@H]1C[C@H]2[C@H](OC(=O)c1ccccc1)c1cc(C#N)nc2ccc(OC)cc12 | 49% (inactive) | 19% (inactive) | -2% (inactive) | 97% (active) | inactive | inactive | inactive | inactive
8 | O=C(NC1CCC(CN2CCC(c3c[nH]c4ccccc34)CC2)CC1)c1cc(-c2ccc(F)cc2F)ccc1O (stereo not given) | 101% (active) | 30% (inactive) | 0% (inactive) | 101% (active) | inactive | inactive | inactive | inactive
9 | O=C(NC1CCC(CN2CCC(c3c[nH]c4ccccc34)CC2)CC1)c1csc(-c2cccc(Cl)c2Cl)n1 (stereo not given) | 41% (inactive) | 34% (inactive) | -3% (inactive) | 99% (active) | inactive | inactive | inactive | inactive
10 | CNC(=O)c1ccc2[nH]cc(C3CCN(CC4CCC(NC(=O)/C=C/c5ccccc5Cl)CC4)CC3)c2c1 (stereo not given) | 19% (inactive) | 12% (inactive) | 3% (inactive) | 100% (active) | inactive | inactive | inactive | inactive
11 | Cc1cc(N)nc2ccc(CNCCc3ccccc3Br)cc12 | 77% (active) | 28% (inactive) | 7% (inactive) | 102% (active) | inactive | inactive | inactive | inactive
12 | S=C(NCCc1ccc(Cl)cc1)N1CCC(CN2CCC(c3c[nH]c4ccccc34)CC2)CC1 | 7% (inactive) | 31% (inactive) | 0% (inactive) | 90% (active) | inactive | inactive | inactive | inactive
13 | COCC(=O)N(Cc1ccccc1-c1ccc(CNCCc2ccccc2)cc1)C1CCN(Cc2ccccc2)CC1 | 86% (active) | 39% (inactive) | 1% (inactive) | 94% (active) | inactive | inactive | inactive | inactive
14 | CCN(CC)CCOC(=O)C(OC)(c1ccccc1)c1ccccc1 | 6% (inactive) | -4% (inactive) | 2% (inactive) | 97% (active) | inactive | inactive | inactive | inactive
15 | CC(=O)N(Cc1cccc(-c2ccc(CNCCc3ccccc3)cc2)c1)C1CCN(Cc2ccccc2)CC1 | 50% (active) | 32% (inactive) | -5% (inactive) | 99% (active) | inactive | inactive | inactive | inactive
16 | Cc1cc(N(C)C2CCN(C)CC2)nc(Nc2ccc(Cl)cc2)n1 | 90% (active) | 15% (inactive) | -6% (inactive) | 98% (active) | inactive | inactive | inactive | inactive
17 | CNCCc1c(O)ccc2ccccc12 | -1% (inactive) | 6% (inactive) | 2% (inactive) | 94% (active) | inactive | inactive | inactive | inactive
18 | Cc1[nH]c2c(C)cc(NS(C)(=O)=O)cc2c1C1CCN(CC2CCN(C(=O)/C=C/c3ccc(Cl)c(Cl)c3)CC2)CC1 | 99% (active) | 33% (inactive) | 1% (inactive) | 100% (active) | inactive | inactive | inactive | inactive
19 | Cc1nc(-c2ccc(-c3ccc(C(=O)Nc4ccc5c(c4)C4(CCNCC4)CO5)cc3)c(C)c2)no1 | 15% (inactive) | 37% (inactive) | -3% (inactive) | 90% (active) | inactive | inactive | inactive | inactive
20 | COc1cccc(C(=O)[C@H]2C[C@@H]2CN2CC=C(c3c[nH]c4cccc(Br)c34)CC2)c1 | 85% (active) | 22% (inactive) | -3% (inactive) | 96% (active) | inactive | inactive | inactive | inactive
21 | COC(C(=O)OCCC1CCCN1C)(c1ccccc1)c1ccccc1 (stereo not given) | 9% (inactive) | 6% (inactive) | 2% (inactive) | 98% (active) | inactive | inactive | inactive | inactive
22 | COC(=O)C(C)(C)c1ccc(CC(C)NCC(O)c2cccc(C(F)(F)F)c2)cc1 (stereo not given) | 98% (active) | 6% (inactive) | -7% (inactive) | 99% (active) | inactive | inactive | inactive | inactive
23 | O=C(/C=C/c1ccc(Cl)c(Cl)c1)NCC1CCC(CN2CCC(c3c[nH]c4ccccc34)CC2)CC1 (stereo not given) | 93% (active) | 54% (active) | 4% (inactive) | 102% (active) | inactive | inactive | inactive | inactive

Row | Compound | growth inhibition [1] | inhibition [2] | inhibition [3] | growth inhibition [4] | outcome [5] | outcome [6] | outcome [7] | outcome [8]
24 | CC(C)n1ncc2c(C(=O)Nc3ccc(C#N)c(Cl)c3)cc(C3CC3)nc21 | 15% (inactive) | 20% (inactive) | 2% (inactive) | 93% (active) | inactive | inactive | inactive | inactive
25 | CC(C)CNCc1ccc(-c2ccc(CN(C(=O)NC3CCCCC3)C3CCN(Cc4ccccc4)CC3)cc2)cc1 | 88% (active) | 39% (inactive) | -1% (inactive) | 101% (active) | inactive | inactive | inactive | inactive
26 | O=C(CCCCCc1ccccc1)NC1CCC(CN2CCC(c3c[nH]c4ccccc34)CC2)CC1 (stereo not given) | 5% (inactive) | 34% (inactive) | -3% (inactive) | 86% (active) | inactive | inactive | inactive | inactive
27 | CC(=O)Nc1ccc(CN2CCC(N(C)c3cc(NC(=O)c4cccs4)ccn3)CC2)cc1 | 43% (inactive) | -1% (inactive) | 2% (inactive) | 101% (active) | inactive | inactive | inactive | inactive
28 | COc1ccc(C=CC(=O)NC2CCC(CN3CCC(c4c[nH]c5ccccc45)CC3)CC2)cc1 (stereo not given) | 60% (active) and 61% (active) | 13% (inactive) and 30% (inactive) | -6% (inactive) and -7% (inactive) | 100% (active) | inactive | inactive | inactive | inactive
29 | S=C(Nc1ccc2c(c1)OCCO2)NC1CCC(CN2CCC(c3c[nH]c4ccccc34)CC2)CC1 (stereo not given) | 7% (inactive) and 1% (inactive) | 31% (inactive) and 32% (inactive) | -8% (inactive) and -1% (inactive) | 96% (active) and 92% (active) | inactive | inactive | inactive | inactive
30 | Cc1c(C)c2c(c(C)c1O)CC[C@](C)(C(=O)NC1CCC(CN3CCC(c4c[nH]c5ccccc45)CC3)CC1)O2 (stereo not given in full) | 98% (active) and 48% (inactive) | 24% (inactive) and 27% (inactive) | -2% (inactive) and 1% (inactive) | 96% (active) and 85% (active) | inactive | inactive | inactive | inactive
31 | O=C(NCc1ccc(S(=O)(=O)N2CCC(CN3CCC(c4c[nH]c5ccccc45)CC3)CC2)s1)c1ccccc1 | 21% (inactive) | 32% (inactive) | 5% (inactive) | 92% (active) | inactive | inactive | inactive | inactive
32 | Cc1csc(-c2ccc3[nH]cc(C4=CCN(C)CC4)c3c2)n1 | 78% (active) | 10% (inactive) | -3% (inactive) | 93% (active) | inactive | inactive | inactive | inactive
33 | O=C(/C=C/C=C/c1ccccc1)NC1CCC(CN2CCC(c3c[nH]c4ccccc34)CC2)CC1 (stereo not given) | 66% (active) | 49% (inactive) | 7% (inactive) | 100% (active) | inactive | inactive | inactive | inactive
34 | CC(=O)N(Cc1ccc(-c2ccc(CNCCc3ccccc3)cc2)cc1)C1CCN(Cc2ccccc2)CC1 | 15% (inactive) | 45% (inactive) | -2% (inactive) | 95% (active) | inactive | inactive | inactive | inactive
35 | CC[C@H]1CN2CC[C@H]1C[C@H]2[C@@H](O)c1cc(OCCCN(C)C)nc2ccc(OC)cc12 | 8% (inactive) | -7% (inactive) | -2% (inactive) | 99% (active) | inactive | inactive | inactive | inactive
36 | CC(C)CNCc1cccc(-c2ccccc2CN(C(=O)Nc2ccccc2)C2CCN(Cc3ccccc3)CC2)c1 | 68% (active) | 36% (inactive) | -2% (inactive) | 100% (active) | inactive | inactive | inactive | inactive
37 | COc1cccc(CC(C)NCC(O)c2cccc(Cl)c2)c1 (stereo not given) | 76% (active) | 7% (inactive) | -1% (inactive) | 85% (active) | inactive | inactive | inactive | inactive
38 | COc1ccc(C2CNCc3c2cc(OC)c(OC)c3Cl)cc1 (stereo not given) | 3% (inactive) | 42% (inactive) | 2% (inactive) | 98% (active) | inactive | inactive | inactive | inactive
39 | CC(Cc1ccc(NC(=O)[C@@H](C)NCCc2cccc(Cl)c2)cc1)NCCc1cccc(Cl)c1 (stereo not given in full) | 54% (active) | 99% (active) | -1% (inactive) | 99% (active) | inactive | inactive | inactive | inactive
40 | Cc1cc(N(C)C2CCN(C)CC2)nc(Nc2ccc(Br)cc2)n1 | 92% (active) | -5% (inactive) | 2% (inactive) | 100% (active) | inactive | inactive | inactive | inactive
41 | CC(Cc1ccc(CSC(C)C)cc1)NCC(O)c1cccc(Cl)c1 (stereo not given) | 98% (active) | 11% (inactive) | -8% (inactive) | 98% (active) | inactive | inactive | inactive | inactive
42 | CC(C)c1ccc(C=CC(=O)NC2CCC(CN3CCC(c4c[nH]c5ccccc45)CC3)CC2)cc1 (stereo not given) | 85% (active) | 50% (active) | -3% (inactive) | 101% (active) | inactive | inactive | inactive | inactive
43 | CC(=O)Nc1ccc2[nH]cc(C3CCN(CC4CCC(NC(=O)/C=C/c5ccc(Cl)c(Cl)c5)CC4)CC3)c2c1 (stereo not given) | 99% (active) and 59% (active) | 18% (inactive) and 10% (inactive) | 2% (inactive) and 6% (inactive) | 90% (active) and 100% (active) | inactive | inactive | inactive | inactive
44 | COc1ccc2c(c1)[nH]c1c(C=Cc3ccccc3)nccc12 | 6% (inactive) | 19% (inactive) | 7% (inactive) | 91% (active) | inactive | inactive | inactive | inactive
45 | CC(C)CNCc1cccc(-c2cccc(CN(C(=O)Nc3ccccc3)C3CCN(Cc4ccccc4)CC3)c2)c1 | 89% (active) | 31% (inactive) | 3% (inactive) | 102% (active) | inactive | inactive | inactive | inactive
